For 40 sequences, sensor-assay potency score (higher = more potent) results are on record in the OligoGym collection.
Further: reference of the scale not given here.

The target in one assay is PML. The assay can be described thus: pooled miR-30 sensor sort-seq; sequence = guide strand. Particulars: shRNA.
In turn, TTCGGCATCTGAGTCTTCCGAG had a sensor-assay potency score (higher = more potent) of 0.322.

In the case of AAGTCTGAGAGTCACCTGCTGT, the sensor-assay potency score (higher = more potent) was -0.995. As to TCGTGCTTGAGGAACCACTGGT, the sensor-assay potency score (higher = more potent) amounted to 0.0745. Same read-out and setting: under TTGTATTGGAGACATCCTCTCC stands -0.965; under TATTGGAGACATCCTCTCCATA, -1.32; under TTTCTCGCCAGGTAGGTCTGGG, 0.0297. With TTCTTGAGTTTGAAGCTGCTGG, the sensor-assay potency score (higher = more potent) was -0.233. Same read-out and setting: the result for TTCATTGTCAATCTTGAGGTCA reads 0.253; that for TTGTATTGGAGACATCCAGGTC, -0.853; that for TATCTTTCTACATGGATGGAGT, -0.448. For the sequence TACAGCTGCATCTTTCCCCTGG, the sensor-assay potency score (higher = more potent) came out at 0.227.

For another assay, the target named is PNPLA3. The assay is described as above. Particulars: shRNA.
Regarding TTTGCAGAGACCCTGTCGGAGG, the sensor-assay potency score (higher = more potent) was -0.649. In turn, TATCGCACGCCTCTGAAGGAAG yielded a sensor-assay potency score (higher = more potent) of -1.42. For the sequence ATTACATAAGACATTATCCTAA, the sensor-assay potency score (higher = more potent) was -0.605. As for TAGCAAGTTGCAAATCTTGCTC, the sensor-assay potency score (higher = more potent) is -0.46. Turning to TAGAAGGGGATGAAGCAGGAAC, the sensor-assay potency score (higher = more potent) is -0.79. In the case of TTCGTGGACTTGACTTTAGGGC, the sensor-assay potency score (higher = more potent) was -0.495.

TAGCAGCTCATCTCCCTCCAGC returned a sensor-assay potency score (higher = more potent) of -1.05.

TCTGCTTTGGTCTCTGCTGGAC had a sensor-assay potency score (higher = more potent) of -0.599.

The sequence TAAGACATTATCCTAATGGGTA displayed a sensor-assay potency score (higher = more potent) of -0.331. Same read-out and setting: the result for TCTTGCTCATGTATCCACCTTT reads -0.0736; that for TTGCTTAAGTTGAAGGATGGAT, -0.584.

With TTACATAAGACATTATCCTAAT, the sensor-assay potency score (higher = more potent) is -0.725.

Another assay has as its target POLG. Described as above. Particulars: shRNA.
As for TAATCCAGTTCTTCTACCGTTT, the sensor-assay potency score (higher = more potent) was -0.468. TTGAACATTTCTGACTCTGTGC registered a sensor-assay potency score (higher = more potent) of 0.0886. In turn, TTGTCCTGTAGTCCACACCGAT came in with a sensor-assay potency score (higher = more potent) of -1.34. The sequence TTTAGGTGTGACCCGCATCTGC registered a sensor-assay potency score (higher = more potent) of -1.03. TTGGCTGCTATCCACAGACTGC gave a sensor-assay potency score (higher = more potent) of -1.02. Turning to TTGTAGGCAAACATGCACCTGG, the sensor-assay potency score (higher = more potent) was found to be 0.0528. TTATTGAACATTTCTGACTCTG: the sensor-assay potency score (higher = more potent) was found to be 0.362.

For TTCCTCATCATAGTCGGGGTGC, the sensor-assay potency score (higher = more potent) was 0.36.

In turn, TATGGCACTATTGTCAGTGAGC registered a sensor-assay potency score (higher = more potent) of -0.848. ATTACAGCTATTACCATCCTTG showed a sensor-assay potency score (higher = more potent) of -0.0536. TTAAACTGCATTAGTAAGCGCT returned a sensor-assay potency score (higher = more potent) of -0.404. In turn, TATTGAACATTTCTGACTCTGT came in with a sensor-assay potency score (higher = more potent) of 0.187.

For another assay, the target named is POLH. Described as above. Particulars: shRNA.
TATTGTGTGAAATTCCAGCTGA registered a sensor-assay potency score (higher = more potent) of 0.557. TTGTACTGTACAACTGCACAAG showed a sensor-assay potency score (higher = more potent) of -0.852. TATCAATCTGAAGAGAATCGAG displayed a sensor-assay potency score (higher = more potent) of -0.521.

Turning to TAACTTCTTAGCATCATCTGCC, the sensor-assay potency score (higher = more potent) is 0.509.

Turning to TTACAGTTCTTGATGACAGTAA, the sensor-assay potency score (higher = more potent) came to 0.425.
